In the library only some 1.4% were active in any assay of this set; here they are far more common.
S1P2 ag: S1P2 receptor agonists, primary screen, cell-based. Sphingosine 1-phosphate receptor 2 (Homo sapiens), O95136. S1P2-expressing cell line, agonist reporter read-out. activation, % at 4.5 µM. 0.46% of 97,000 active. AID 729, 2007; in the data active means activation above about 16%;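 further: 0% = vehicle low control and 100% = maximal reference agonist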
GALR2 agonist: GALR2 receptor agonists, primary screen, cell-based; GALR2-expressing cells, agonist activation read-out; activation, % (no concentration beside the values); 0.48% of 140,000 active; in the data active means activation above about 5%, passing the limit was not always enough;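 further: 0% = vehicle buffer wells and 100% = reference agonist at full effect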
Target sequence (O43603 whole entry, looked up): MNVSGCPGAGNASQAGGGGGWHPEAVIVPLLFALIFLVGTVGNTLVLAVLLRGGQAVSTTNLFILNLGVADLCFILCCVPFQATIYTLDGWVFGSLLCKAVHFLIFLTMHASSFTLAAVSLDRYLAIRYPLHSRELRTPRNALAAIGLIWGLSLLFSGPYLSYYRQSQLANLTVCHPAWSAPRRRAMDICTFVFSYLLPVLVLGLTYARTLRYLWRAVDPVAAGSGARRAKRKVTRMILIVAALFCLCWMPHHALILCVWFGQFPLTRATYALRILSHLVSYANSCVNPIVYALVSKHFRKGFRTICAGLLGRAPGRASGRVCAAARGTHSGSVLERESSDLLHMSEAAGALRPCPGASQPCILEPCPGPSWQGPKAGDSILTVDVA
GALR2 blocker: GALR2 antagonists in receptor-expressing cells, primary screen | AID 828, 2007 | Galanin receptor type 2 (Homo sapiens), O43603 | antagonist mode | 0.39% of 140,000 active | inhibition, % at 4 µM;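 further: cells stimulated with galanin 1-16 at roughly its EC80; 0% = agonist challenge control and 100% = basal control without agonist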
Mac1 fbg enh: enhancers of CD11b/CD18 adhesion to fibrinogen, primary screen, K562 cells, luminescence; ATPlite luminescence; Integrin beta-2 (Homo sapiens) + Integrin alpha-M (Homo sapiens), P05107+P11215; 0.07% of 93,000 active; activation, % at 10 µM; AID 1499, 2009;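 active means 10 µM primary screen giving 50% or more activity, confirmed by 40% or more on retest at that dose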
S1P2 blocker: human S1P2 receptor antagonists, primary screen, cell-based; AID 736, 2007; Sphingosine 1-phosphate receptor 2 (Homo sapiens), O95136; 0.21% of 97,000 active; cell-based S1P2 antagonist assay, inhibition at 5 uM; inhibition, % at 5 µM; in the data active means inhibition above about 45%;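 further: CRE beta-lactamase reporter cells expressing human S1P2 stimulated with S1P; 0% = agonist at EC80 alone and 100% = agonist plus reference antagonist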
CD11b adhes inh: inhibitors of CD11b/CD18 adhesion to fibrinogen, primary screen, K562 cells, luminescence; inhibition, % at 10 µM; AID 1497, 2009; Integrin beta-2 (Homo sapiens) + Integrin alpha-M (Homo sapiens), P05107+P11215; ATPlite luminescence; Mn2+ added to activate the integrin; 0.54% of 93,000 active;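 active means primary inhibition of 50% or more at 10 µM, then 40% or more on retest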
GALR2 blk conf: GALR2 antagonists, retest of hits, confirmation, cell-based; 60% of 480 active; shares compounds with GALR2 blocker; GALR2-expressing cells, antagonist mode, inhibition; inhibition, % at 4 µM;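 further: cells stimulated with galanin at about its EC80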
BLA inh counter: inhibitors of NFAT-driven beta-lactamase reporter, confirmation, counter-screen for GALR2 antagonist project, CHO NFAT-bla cells, FRET readout | 36% of 480 active | inhibition, % at 4.2 µM | thapsigargin-stimulated | AID 867, 2007 | shares compounds with GALR2 blocker;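 active means inhibition above the mean inhibition across tested compounds plus 3 SD, cut at about 27% in these data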;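 further: 0% = 500 nM thapsigargin stimulated wells and 100% = unstimulated BSA only wells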
* = called active by the depositor; . = not tested or not shown. Unless noted, no stated cut-off is given here; in the data, active means inhibition above about 27%; inactive means the rest.

SMILES | S1P2 ag | GALR2 agonist | GALR2 blocker | Mac1 fbg enh | S1P2 blocker | CD11b adhes inh | GALR2 blk conf | BLA inh counter
CC(C)C(=O)Nc1cccc(NC(=O)c2ccc(Cl)cc2Cl)c1 | . | -1 | 6 | . | . | . | . | .
N#CCSc1nc2cc(C(=O)N3CCCC3)ccc2c(=O)n1Cc1ccccc1 | 0 | 1 | -4 | 2 | -3 | -9 | . | .
N#C/C(=C/c1ccc(-c2ccc(S(N)(=O)=O)cc2)o1)c1nc2ccccc2s1 | . | 0 | 28* | 72 | . | 2 | 41* | 52*
COc1ccccc1C1C(C(=O)c2cc3ccccc3o2)=C(O)C(=O)N1CCN(C)C (stereo not drawn) | -8 | -2 | 20 | -4 | 15 | -12 | . | .
Nc1nc(Br)c2c(F)cccc2c1-c1ccccc1 | 14 | 2 | 0 | . | -5 | . | . | .
CCCOc1cc(N(CC)CC)ccc1/C=C(/C#N)c1nc2ccc(C)cc2[nH]1 | 0 | -3 | 25 | -2 | 1 | 13 | . | .
Cc1ccc(SC(C)C(=O)Nc2ccccc2C(=O)N2CCOCC2)cc1 (stereo not drawn) | -3 | -1 | 32* | 5 | -10 | -2 | 8 | 2
O=C(OCn1ncc(Cl)c(Cl)c1=O)c1ccccc1Cl | -3 | -3 | 95* | . | 84* | . | 93* | 82*
Cc1cc(C(=O)CSc2nc3ccccc3[nH]2)c(C)n1CC1CCCO1 (stereo not drawn) | -5 | -2 | 43* | . | 66* | . | 34* | 9
O=C(NC(Cc1ccccc1)C(=O)Oc1ccc2c(C(F)(F)F)cc(=O)oc2c1)OCc1ccccc1 (stereo not drawn) | . | 0 | 32* | . | . | . | 20 | 23
CC(=O)SC(C[N+](=O)[O-])c1cn(C(C)=O)c2ccccc12 (stereo not drawn) | -10 | -1 | 35* | -6 | 29 | 51 | 56* | 21
Cn1c(N)c(C(=O)c2ccccc2)c(=O)n(C)c1=O | 0 | -3 | -11 | 0 | 0 | 1 | . | .
O=C(CSc1nnnn1C1CC2CCC1C2)Nc1ccnc2ccccc12 (stereo not drawn) | . | 0 | 45* | -13 | . | 100* | 64* | 20
Cc1ccnc(N2C(=O)c3cccc4c([N+](=O)[O-])ccc(c34)C2=O)c1 | 2 | 3 | 36* | -5 | 52* | 25 | 42* | 40*
Cc1ccc(NC(=O)/C=C/c2ccc([N+](=O)[O-])s2)c(C)c1 | . | 1 | 33* | 0 | . | -1 | 54* | 55*
COc1ccccc1C(=O)NCc1ccc2c(c1)OCO2 | . | -1 | 6 | -4 | . | 1 | . | .
Cc1nn(-c2ccccc2)c2c1C(c1ccc(O)c(O)c1)N1C(=N2)C(Nc2ccccc2)=Nc2ccccc21 (stereo not drawn) | -12 | 2 | 47* | . | 85* | . | 37* | 59*
CCCSc1nc(-c2ccccc2)cc(C(F)(F)F)c1C#N | -3 | -3 | 0 | . | -13 | . | . | .
Cc1nc2ccccn2c1C(=O)NNS(=O)(=O)c1ccc(C(C)(C)C)cc1 | . | -2 | 30* | . | . | . | 20 | 10
O=C(CCCCCn1c(=S)[nH]c2cc3c(cc2c1=O)OCO3)N1CCN(Cc2ccccc2)CC1 | -1 | -2 | -5 | 31 | 0 | 4 | . | .
Cn1cccc1CC(=O)N/N=C/C=C/c1ccccc1 | . | 0 | 2 | . | . | . | . | .
CCCC(=O)OCCn1c(Br)nc2c1c(=O)[nH]c(=O)n2C | -13 | -1 | 30* | . | -5 | . | 25 | 0
S=c1[nH]cnc2scc(-c3ccccc3)c12 | . | 0 | -7 | . | . | . | . | .
CCOC(=O)c1c(C)[nH]c(C(=O)CSc2nnc(CC(C)c3ccccc3)o2)c1C (stereo not drawn) | . | 1 | -7 | 11 | . | -13 | . | .
COc1ccc(NC(=O)C2CCN(c3nc(C)nc4c3CCC4)CC2)cc1 | . | . | . | -2 | . | 41 | . | .
Cc1ccc2cc(/C=N/Nc3nc4ccccc4[nH]3)c(Cl)nc2c1 | . | -3 | 98* | -1 | . | 53 | 23 | 14
Cc1ccc(NS(=O)(=O)c2ccc(CCC(=O)NC3CC3)cc2)cc1 | -3 | -4 | 28* | 1 | -4 | 13 | 10 | 11
Nc1ccc2nc(-c3cccs3)[nH]c2c1 | -3 | -1 | 28* | . | -14 | . | 4 | 3

Screens deposited in PubChem by several laboratories.
